# KCNQ2 block – KCNQ2 (rat) channel inhibition; B-score at 10 µM; 310,000 tested, 1.1% active; O88943; CHO-K1 KCNQ2, FluxOR thallium flux, 20 min; active compounds read low; AID 2156;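 active means fluorescence ratio B-score at most minus 3 library SDs, with starting brightness B-score within 2 library SDs, cut at about -5.5 in these data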
# KCNQ2 enhance – potentiators of rat KCNQ2 potassium channel; O88943; CHO-K1 KCNQ2, FluxOR thallium flux fluorescence; active compounds read high; B-score at 10 µM; 310,000 tested, 0.54% active; AID 2239;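 active means fluorescence ratio B-score at least 3 SD of library B-scores, with initial fluorescence B-score within 3 of them, cut at about 5.3 in these data; same plate scores as AID 2156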;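 further: B-score of peak minus minimum over baseline fluorescence ratio after K+ and Tl+ stimulus; positive B-score means potentiation of KCNQ2 with more thallium influx and brighter signal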
# Kir21 conf inh – confirmation of mouse Kir2.1 potassium channel inhibitors; shares compounds with KCNQ2 enhance; Kir2.1-expressing cells, FluxOR thallium flux fluorescence; active compounds read low; Tl flux remaining, % of negative control (active compounds read low), % at 10 µM; 2,300 tested, 41% active;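 active means Primary-screen hit whose thallium flux fell at least 3 control SD below untreated wells in both duplicates, with normal baseline fluorescence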;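 further: 0% = blank wells without stimulus and 100% = stimulated no-compound controls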
# Target sequence (P35561 whole entry, looked up): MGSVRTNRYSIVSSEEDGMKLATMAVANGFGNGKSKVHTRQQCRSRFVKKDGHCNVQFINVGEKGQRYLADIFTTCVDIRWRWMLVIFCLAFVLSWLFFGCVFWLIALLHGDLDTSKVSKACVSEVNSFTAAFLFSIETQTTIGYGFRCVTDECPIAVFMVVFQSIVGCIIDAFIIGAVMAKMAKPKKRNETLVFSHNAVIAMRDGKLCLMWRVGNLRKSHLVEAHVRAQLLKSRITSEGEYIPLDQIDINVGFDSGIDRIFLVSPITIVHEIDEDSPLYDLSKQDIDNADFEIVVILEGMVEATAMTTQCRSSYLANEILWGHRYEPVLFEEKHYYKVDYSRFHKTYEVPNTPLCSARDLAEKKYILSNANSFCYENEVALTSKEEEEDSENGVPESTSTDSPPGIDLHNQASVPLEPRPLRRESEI
# HEK293 ctr – parental HEK293 activity in Kir2.1 inhibitor counter-screen; 2,300 tested, 19% active; shares compounds with KCNQ2 enhance; AID 2105; parental HEK293 cells, FluxOR thallium flux fluorescence; 0% = unstimulated blank wells; FluxOR signal as % of negative control (100 = no effect), % at 10 µM;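 active means dye signal at least 3 control SD above or below untreated wells in both duplicates, raw fluorescence within 3, either direction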;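 further: percent is based on the flux ratio of peak minus minimum fluorescence over baseline F0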
# CHO-K1 Tl ctr – parental CHO-K1 activity in KCNQ2 potentiator counter-screen | AID 2282 | shares compounds with KCNQ2 enhance | parental CHO-K1 cells, FluxOR thallium flux fluorescence; zero = vehicle mean+3SD, 100% = vehicle-minus-blank window | 1,200 tested, 43% active | activity increase over 3SD of controls, % at 10 µM;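 active means signal rise of at least 3 SD above the untreated control mean, in both duplicate wells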;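 further: counter screen of KCNQ2 potentiator hits so any rise reflects channel-independent effects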
# KCNQ1 sel pot – human KCNQ1 counter-target activity of KCNQ2 potentiators; shares compounds with KCNQ2 enhance; CHO KCNQ1 stable, FluxOR thallium flux fluorescence; beyond 3SD, as % of vehicle-control signal; activation over 3SD threshold, % at 10 µM; 1,200 tested, 28% active;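 active means fluorescence ratio rise of at least 3 SD of vehicle wells above their mean, in both replicate wells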;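 further: 0% = vehicle mean plus 3 SD and 100% = vehicle minus unstimulated blank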
# KCNQ2 pot confirm – rat KCNQ2 channel potentiator confirmation; AID 2287; CHO-KCNQ2 cells, FluxOR thallium flux fluorescence; 1,200 tested, 68% active; shares compounds with KCNQ2 enhance; potentiation, less the hit threshold, % at 10 µM;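 active means fluorescence ratio rising 3 SD or more over the vehicle control mean in both replicates, plus primary screen hit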;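 further: peak minus minimum thallium fluorescence divided by baseline after K/Tl stimulus; 0% = vehicle mean plus 3 SD and 100% = vehicle minus unstimulated blank difference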
# Kir2-1 sel – mouse Kir2.1 off-target activity of KCNQ2 potentiators; activity over 3SD threshold, % at 10 µM; 1,200 tested, 2% active; HEK293 Kir2.1, FluxOR thallium flux fluorescence; shares compounds with KCNQ2 enhance;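 active means fluorescence ratio rise of at least 3 SD above the vehicle-control mean, seen in both replicates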;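 further: 0% = vehicle mean plus 3 SD and 100% = vehicle minus no-stimulus blank window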
# KCNQ2 W236L MoA – KCNQ2 potentiators acting on retigabine-insensitive rat KCNQ2 W236L mutant; AID 2558; CHO KCNQ2-W236L, automated patch clamp current; current increase over 3SD of negative controls (%), active compounds read high, % at 25 µM; 940 tested, 10% active; shares compounds with KCNQ2 enhance;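 active means current increase at least 3 SD of the untreated controls above them in both duplicate recordings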
# * marks the source's active call; other numbers are inactive results; i = inactive; · = no result shown. Hits are enriched below; roughly 1.6% of the tested compounds scored in any of these assays.
SMILES,KCNQ2 block,KCNQ2 enhance,Kir21 conf inh,HEK293 ctr,others
CC(C)NC(=S)N/N=C/c1ccc(C(C)(C)C)cc1,i,0.57,·,·,
COc1ccccc1N1CCN(C(=O)c2cc3cc(C)ccc3[nH]2)CC1,i,1.67,·,·,
CCCc1cc(=O)oc2cc(C)cc(OCC(=O)NCCCN3CCCC3=O)c12,i,1.01,·,·,
CC(OC(=O)Cn1nnc2ccccc21)C(=O)NC1CCCC1 (configuration not stated),i,·,·,·,
O=C(NCC1CCN(Cc2ccc(F)cc2)CC1)C1CCCN(c2ncnc3c2nc2n3CCCCC2)C1 (configuration not stated),i,·,·,·,
CC(C)c1ccc(/C=N/n2c(COc3ccccc3)n[nH]c2=S)cc1,i,7.67*,i,i,CHO-K1 Tl ctr=-3.3;KCNQ1 sel pot=-45.0;KCNQ2 pot confirm=9.0*;Kir2-1 sel=-15.2;KCNQ2 W236L MoA=i
Fc1ccc(CNCCC(Cc2ccccc2)c2ccco2)cc1 (configuration not stated),i,·,17.5%*,70.5%*,
COc1ccc(CN2CCCC(C(=O)c3ccc4c(c3)OCO4)C2)c(F)c1 (configuration not stated),i,·,56.5%*,i,
O=C(CCCOc1ccc(Br)cc1)NNC(=O)c1ccncc1,i,2.61,·,·,
COc1ccc(-c2ccc(SCC(=O)N3CC(=O)Nc4ccccc43)nn2)cc1,i,2.39,·,·,
Cc1cc(N=Cc2cc(Br)ccc2O)no1,i,9.12*,i,i,CHO-K1 Tl ctr=-17.5;KCNQ1 sel pot=-7.0;KCNQ2 pot confirm=0.8*;Kir2-1 sel=-21.7;KCNQ2 W236L MoA=i
Cc1ccc(CS(=O)(=O)c2ncc(Cl)c(C(=O)Nc3nnc(C(C)C)s3)n2)cc1,i,15.8*,i,181.5%*,CHO-K1 Tl ctr=-0.3;KCNQ1 sel pot=-12.8;KCNQ2 pot confirm=102.1*;Kir2-1 sel=-46.4;KCNQ2 W236L MoA=77.3%*
CCS(=O)(=O)n1nc(NCc2cccc(OC)c2)nc1NCc1cccc(OC)c1,i,14.7*,·,·,CHO-K1 Tl ctr=77.6*;KCNQ1 sel pot=-6.6;KCNQ2 pot confirm=-25.1;Kir2-1 sel=-50.1
COc1cc2c(cc1NC(=O)CN(C)Cc1cccc(OC)c1OC)oc1ccccc12,i,·,·,·,
CSc1nnc(NC(=O)c2ccco2)s1,i,1.61,·,·,
Cc1ccc(CSc2nnc([C@@H]3CCCN3C(=O)OC(C)(C)C)o2)cc1,i,·,50.0%*,66.5%*,
Cc1cccc2cc(C(c3nnnn3Cc3ccccc3)N3CCN(C)CC3)c(=O)[nH]c12 (configuration not stated),i,·,·,·,
Cc1ccc(/C=C(\NC(=O)c2ccc(C)cc2)c2nc(=S)[nH][nH]2)cc1,i,5.95*,i,i,CHO-K1 Tl ctr=-3.5;KCNQ1 sel pot=-23.2;KCNQ2 pot confirm=-17.8;Kir2-1 sel=-37.5
Cc1cnn(C(=O)c2cc(-c3ccccn3)nc3ccc(Cl)cc23)c1,i,·,·,·,
Cc1c(C)n(C(=O)CN2CCC(C(N)=O)CC2)c2ccccc12,i,·,·,·,
S=C(NCCc1cccc(Cl)c1)NCc1ccccc1,i,7.49*,·,·,CHO-K1 Tl ctr=9.3*;KCNQ1 sel pot=41.3*;KCNQ2 pot confirm=12.3*;Kir2-1 sel=-58.2;KCNQ2 W236L MoA=i
O=C(N/N=C1/C(=O)c2cccc3cccc1c23)c1ccc(Cl)cc1,i,10.1*,i,213.0%*,CHO-K1 Tl ctr=46.0*;KCNQ1 sel pot=37.4*;KCNQ2 pot confirm=14.5*;Kir2-1 sel=-28.0;KCNQ2 W236L MoA=i
CCN(CC)CCNC(=O)c1ccc(NC(=O)Cc2ccsc2)cc1,i,1.14,·,·,
O=C1NC(=O)C(Cc2ccccc2)(c2cccnc2)N1 (configuration not stated),i,·,·,·,
NC(=O)COC(=O)CCSc1ccc(Cl)cc1,i,·,·,·,
SMILES,KCNQ2 block,KCNQ2 enhance,Kir21 conf inh,HEK293 ctr,others
Cc1cc(C)c(C)c(S(=O)(=O)NCc2ccco2)c1C,i,·,54.5%*,i,
COc1ccc(OCC(=O)NNC(=O)C(=O)Nc2cc(OC)ccc2OC)cc1,i,11.4*,i,264.0%*,CHO-K1 Tl ctr=41.8*;KCNQ1 sel pot=-5.1;KCNQ2 pot confirm=8.0*;Kir2-1 sel=-26.2;KCNQ2 W236L MoA=i
CCOC(=O)c1ccc(Nc2ncnc3ccc(C)cc23)cc1,i,0.62,·,·,
O=C(Cn1c(NCCCO)nc2ccccc21)c1ccc(F)cc1,i,0.75,·,·,
COc1ccc(OC2CCN(S(=O)(=O)c3ccc(C(C)=O)cc3)CC2)cc1,i,·,·,·,
CCCCNC(=S)N(CCCN(C)C)Cc1cc2cc3c(cc2[nH]c1=O)OCO3,i,·,·,·,
Cc1ccccc1Cn1nc(C)c(NC(=O)c2sc3ccccc3c2Cl)c1C,i,0.29,·,·,
NS(=O)(=O)c1ccc(CCNCc2cc(Br)ccc2OCc2ccccc2F)cc1,i,·,64.5%*,i,
O=C1CN(S(=O)(=O)c2ccc(Br)cc2)c2ccccc2N1,i,·,·,·,
c1ccc2c(NCCc3c[nH]c4ccccc34)c3ccccc3nc2c1,i,·,38.5%*,i,
Cc1csc(NC(=O)c2cc3c(s2)CCCCC3)n1,i,1.28,·,·,
Cc1cc(-c2ccc(C(C)C)c(S(=O)(=O)Nc3ccccn3)c2)on1,i,·,·,·,
Cc1cccc(C)c1NC(=O)CNC(=O)c1ccc(NS(=O)(=O)c2ccc3[nH]c(=O)[nH]c3c2)cc1,i,0.09,·,·,
Cc1cc(C)cc(C(=O)NCC(=O)OCC(=O)NCc2ccco2)c1,i,·,·,·,
CC(Nc1ccccc1N1CCCCC1)C(=O)N1CCc2ccccc21 (configuration not stated),i,·,·,·,
COc1ccc(CC(=O)Nc2nc(C(C)(C)C)cs2)cc1,i,·,30.0%*,i,
Cc1sc(NC(=O)c2ccco2)c(C(c2cccnc2)N2CCN(CCO)CC2)c1C (configuration not stated),i,1.13,·,·,
Cc1ccc(C(C2C(=O)CC(C)(C)CC2=O)C2C(=O)CC(C)(C)CC2=O)s1,i,5.62*,i,i,CHO-K1 Tl ctr=-1.4;KCNQ1 sel pot=-20.0;KCNQ2 pot confirm=-31.1;Kir2-1 sel=-57.5
Cc1nc(-c2ccc(F)cc2)c(CC(=O)N(C)CC(=O)Nc2ccc(F)cc2)s1,i,·,·,·,
COc1ccc(C)cc1S(=O)(=O)NC(C)C(=O)NC1CC1 (configuration not stated),i,·,·,·,
Cc1nc2cc(OCc3cc(C(=O)NC(C)c4cnn(C)c4)no3)ccc2s1 (configuration not stated),i,·,·,·,
Cc1ccc(C)c(NC(=S)NNC(=O)c2csc3c2CCCC3)c1,i,2.6,·,·,
Cc1ccc(S(=O)(=O)NC2c3cccc4cccc(c34)C2Sc2n[nH]c(N)n2)cc1 (configuration not stated),i,·,·,·,
Nc1cc(=O)[nH]c(SCC(=O)c2ccc(F)cc2)n1,i,0.3,·,·,
O=C(Nc1ccccc1)c1cc(S(=O)(=O)N2CCSCC2)ccc1Cl,i,·,·,·,
N#Cc1cnn2ccc(-c3ccc4c(c3)CCC4)nc12,i,0.71,·,·,
Cc1ccc(NC(=O)NCC2CC2(Cl)Cl)cc1 (configuration not stated),i,10.2*,i,i,CHO-K1 Tl ctr=21.8*;KCNQ1 sel pot=-20.9;KCNQ2 pot confirm=-1.2;Kir2-1 sel=-30.9;KCNQ2 W236L MoA=i
O=C(Nc1cccc2ncccc12)C12CC3CC(CC(C3)C1)C2,i,1.21,·,·,

# Bioassay records deposited in PubChem by Johns Hopkins Ion Channel Center.
